Compound activity from PubChem BioAssay.
Pf Dd2 growth: P. falciparum Dd2 growth inhibitors, primary screen, SYBR Green fluorescence, single dose replicates | activity change, % at 10 µM | 72 h; stronger effect = lower value | hit rate 2.3% among 94,000 | AID 1159554, 2015; in the data active = activity change below about -80%; inconclusive = no clear call, values can overlap the other calls
C diff HTS: C. difficile growth inhibitors, primary screen, HTS; growth activity, negative = inhibition, % at 16 µg/mL (by protocol); Clostridium difficile clinical isolate growth, OD600, 24 h; stronger effect = lower value; hit rate 0.25% among 86,000;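 active = mean growth activity at or below -80% and every replicate also at or below -80%; inconclusive = mean at or below -80% but some replicate above -80%; inactive = mean growth activity above -80%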;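 also: 0% = DMSO wells and -100% = levofloxacin 16 µg/mL wells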
* marks the source's active call; other numbers are inactive results; ? = inconclusive; · = not tested or not shown; ! = a repeat was not active. Rows were chosen to be rich in hits. Some 2.4% of all compounds tested hit in one or more screens of this group.

SMILES	Pf Dd2 growth	C diff HTS
CCCNC(=O)N1[C@H](CO)[C@H](c2ccccc2)[C@H]1CNC(=O)c1cccc(F)c1	-2	10
COc1ccc(NC(=O)N(C)C[C@H]2OCCCC[C@@H](C)Oc3ccc(NC(=O)Nc4ccc(C(F)(F)F)cc4)cc3C(=O)N([C@@H](C)CO)C[C@@H]2C)cc1	-84*	1
CCS(=O)(=O)N1CCCCN2[C@H](CO)[C@H](c3ccc(-c4ccc(C(=O)N(C)C)cc4)cc3)[C@H]2C1	8	-5
COc1ccc(CN(C)C[C@@H]2Oc3c(NS(=O)(=O)c4ccc(OC)cc4)cccc3C(=O)N([C@H](C)CO)C[C@H]2C)cc1	-7	-6
C[C@@H]1CN([C@H](C)CO)C(=O)c2cccc(NS(=O)(=O)c3ccccc3)c2O[C@H]1CN(C)Cc1ccc(-c2ccccc2)cc1	-91*	·
COc1cccc(-c2ccc3c(c2)[C@@H]2[C@@H](CCN2C(=O)Nc2ccccc2OC)[C@@H](CO)N3C)c1	-34	-97*
CCC(=O)N1CCC2(CC1)CN(CC1CCCCC1)[C@H](CO)c1c2c2ccc(OC)cc2n1C	42	·
C[C@@H]1CCCCO[C@H](CN(C)C(=O)c2ccccc2)[C@H](C)CN([C@@H](C)CO)C(=O)c2cc(NC(=O)Nc3ccc(C(F)(F)F)cc3)ccc2O1	-61	0
OC[C@@H]1CC[C@@H]2O[C@H](CCc3ccc(C#Cc4ccccc4)cc3)[C@H](n3cc(-c4ccccc4)nn3)C[C@@H]2O1	-84*	2
C[C@@H]1CCCCO[C@@H](CN(C)Cc2ccc(C(F)(F)F)cc2)[C@H](C)CN([C@@H](C)CO)C(=O)c2cc(NC(=O)Cc3ccccc3)ccc2O1	-86*	·
C[C@H]1CN([C@@H](C)CO)C(=O)c2cc(-c3ccncc3)cnc2O[C@H]1CN(C)C(=O)NC1CCCC1	32	4
CCC(=O)N1CC2(CN(Cc3ccncc3)C2)c2c(n(C)c3cc(OC)ccc23)[C@@H]1CO	-32	-1
COc1ccccc1S(=O)(=O)N(C)C[C@@H]1OCc2ccccc2-c2c(n(C)c3ccccc23)C(=O)N([C@H](C)CO)C[C@@H]1C	-94*	-6
O=C(NC1CCCC1)[C@@H]1[C@@H](CO)[C@@H]2Cn3c(ccc(-c4ccccc4)c3=O)[C@H]1N2	1	3
C[C@H]1CN([C@@H](C)CO)C(=O)c2c(c3ccccc3n2C)-c2ccccc2CO[C@H]1CN(C)S(=O)(=O)c1ccccc1	-84*	·
COc1ccc(S(=O)(=O)Nc2ccc3c(c2)C(=O)N([C@@H](C)CO)C[C@H](C)[C@H](CN(C)C(=O)c2ccccc2)OCCCC[C@H](C)O3)cc1	-60	4
C[C@@H]1CCCCO[C@@H](CN(C)Cc2ccc3c(c2)OCO3)[C@@H](C)CN([C@H](C)CO)C(=O)c2cc(NC(=O)Nc3ccccc3)ccc2O1	18	25
O=C(Cc1ccccn1)N1CC2(C1)[C@@H](c1ccccc1)[C@H](CO)N2C(=O)c1ccncc1	-21	-1
CC=Cc1ccc2n(c1=O)C[C@@H]1[C@@H](CO)[C@H](C(=O)NCC)[C@H]2N1C(=O)Nc1cc(F)ccc1F (mixture of isomers)	0	-4
COCC(=O)N(C)C[C@H]1Oc2cc(C3=CCCC3)ccc2S(=O)(=O)N([C@@H](C)CO)C[C@H]1C	19	-4
CNC[C@@H]1Oc2c(NC(=O)C3CC3)cccc2C(=O)N([C@@H](C)CO)C[C@H]1C	11	·
C[C@@H]1CCCCO[C@H](CN(C)C(=O)Nc2ccc3c(c2)OCO3)[C@H](C)CN([C@H](C)CO)C(=O)c2cc(NC(=O)C3CCCCC3)ccc2O1	-86*	-5
O=C1CS(=O)(=O)C(c2ccccc2)N1c1cccc(Cl)c1 (configuration not stated)	·	-2
C[C@H]1CN([C@@H](C)CO)C(=O)Cc2cc(N(C)C)ccc2O[C@@H]1CN(C)CC1CC1	45	-9
CCCC(=O)N1CC2(C1)CN(S(=O)(=O)c1ccc(C)cc1)[C@@H](CO)c1[nH]c3cc(OC)ccc3c12	-87*	-13
SMILES	Pf Dd2 growth	C diff HTS
CO[C@@H]1CN(C)C(=O)c2cc(NC(=O)c3ccc(-c4ccccc4)cc3)ccc2OC[C@H](C)NC[C@@H]1C	-76	·
O=C(C[C@@H]1CC[C@@H](NC(=O)c2ccc(F)cc2)[C@H](CO)O1)NCc1ccncn1	-16	7
COc1cccc(NC(=O)Nc2ccc3c(c2)C(=O)N(C)C[C@H](OC)[C@@H](C)CN[C@H](C)CO3)c1	7	·
CC(C)NC(=O)Nc1ccc2c(c1)C(=O)N([C@H](C)CO)C[C@H](C)[C@H](CN(C)C(=O)Nc1cccc3ccccc13)OCCCC[C@@H](C)O2	-23	5
O=C(C[C@@H]1CC[C@@H]2[C@H](COC[C@@H](O)CN2C(=O)Nc2ccc(C(F)(F)F)cc2)O1)NCC1CCCCC1	-16	58
N#Cc1cccc(-c2ccc([C@H]3[C@H](CO)N4CCCCN(C(=O)Nc5ccc(F)cc5)C[C@@H]34)cc2)c1	4	35
COc1cccc(C(=O)Nc2ccc3c(c2)C(=O)N(C)C[C@H](OC)[C@H](C)CN(CC2CC2)[C@H](C)CO3)c1	20	·
COc1ccccc1-c1ccc2c(c1)O[C@H](CN(C)Cc1ccc3c(c1)OCO3)[C@@H](C)CN([C@H](C)CO)S2(=O)=O	-84*	3
C[C@H]1CN([C@@H](C)CO)C(=O)c2cccc(NC(=O)CCCCCC(=O)Nc3ccccc3N)c2O[C@H]1CN(C)CC1CC1	-4	-4
C[C@@H]1CN([C@H](C)CO)C(=O)c2cccc(NC(=O)Nc3ccc(F)cc3)c2O[C@H]1CN(C)Cc1ccc(C(=O)Nc2ccccc2N)cc1	-78	5
C[C@@H]1CN([C@@H](C)CO)C(=O)c2cc(NC(=O)Nc3ccc(C(F)(F)F)cc3)ccc2O[C@@H](C)CCCCO[C@H]1CN(C)C	15	13
C[C@H](CO)N1C[C@H](C)[C@@H](CN(C)Cc2ccc3c(c2)OCO3)Oc2ccc(NC(=O)Nc3ccccc3)cc2CC1=O	-83*	11
Cc1noc(C)c1S(=O)(=O)N(C)C[C@H]1OCCCC[C@H](C)Oc2ccc(NC(=O)Nc3ccc(C(F)(F)F)cc3)cc2C(=O)N([C@@H](C)CO)C[C@@H]1C	-83*	4
COc1ccc(NC(=O)Nc2ccc3c(c2)[C@H]2C[C@H](CC(=O)NCCc4ccccc4)O[C@@H](CO)[C@H]2O3)cc1	-58	14
COc1ccc(S(=O)(=O)Nc2ccc3c(c2)C(=O)N([C@@H](C)CO)C[C@@H](C)[C@H](CN(C)Cc2ccc(C(=O)Nc4ccccc4N)cc2)OCCCC[C@@H](C)O3)cc1	?	1
O=C(NCC1CCCCC1)[C@@H]1[C@@H](CO)[C@@H]2Cn3c(ccc(-c4ccncc4)c3=O)[C@H]1N2	5	0
Cc1ccc(-c2ccc3c(c2)O[C@@H](CN(C)Cc2ccncc2)[C@H](C)CN([C@@H](C)CO)S3(=O)=O)cc1	-89*	-8
CN1C(=O)c2cc(NC(=O)Cc3ccccc3)ccc2OC[C@H]2O[C@H](CC(=O)NCC3CC3)CC[C@H]21	-15	5
OC[C@H]1CC[C@@H]2O[C@H](CCc3ccc(C#CCc4ccccc4)cc3)[C@@H](n3cc(-c4ccccc4)nn3)C[C@@H]2O1	?	59
C/C=C/c1ccc([C@H]2[C@@H](CO)N(C(C)=O)[C@@H]2CNC(=O)NCCC)cc1	9	-2
O=C(C[C@@H]1CC[C@@H]2[C@H](COC[C@H](O)CN2C(=O)Nc2cc(Cl)cc(Cl)c2)O1)N1CCOCC1	·	-101*!
COc1ccc(-c2ccc3c(c2)O[C@@H](CN(C)C(=O)Nc2ccccc2F)[C@@H](C)CN([C@H](C)CO)S3(=O)=O)cc1	-86*	-14
C[C@@H]1CN([C@@H](C)CO)C(=O)c2ccccc2-c2ccccc2CO[C@H]1CN(C)C(=O)Nc1cccc(C(F)(F)F)c1	-87*	0
